Test results published in PubChem BioAssay.
Active and inactive are the calls of the source.

What was measured:
[1] = tested on: Plasmodium falciparum Sir2 (PF13_0152, Sir2A); assay: pfSir2 binders on small-molecule microarrays, primary screen, biochemical, small-molecule microarray, 635 nm fluorescence (AID 1098); conditions: small-molecule microarray binding, fluorescence 635 nm; higher = more signal;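 also: score merges spot fluorescence intensity with its signal-to-noise ratio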
[2] = small-molecule microarray binders of probe aDKK1, primary screen, biochemical, biotinylated probe, 635/667 nm fluorescence (AID 1099); conditions: higher = more signal;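 also: score merges 667nm spot fluorescence with signal to noise across triplicate slides; reference of the scale not given here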
[3] = small-molecule microarray binders of probe aCHRDL2, primary screen, biochemical, biotinylated probe, 635/667 nm fluorescence (AID 1100); conditions: higher = more signal
[4] = splicing luciferase reporter signal modulators, primary screen, spliceosome inhibition project, cell-based, HEK293, splice +/- reporter (AID 1101); conditions: luminescence, 24 h, higher = more signal, called active from +8 up or from −8 down;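 also: HEK293 cells carrying a splicing-competent luciferase reporter gene; test concentration not given here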
[5] = target: Fibroblast growth factor 10 (Homo sapiens) (UniProt O15520); assay: FGF10 binders on small-molecule microarrays, primary screen, biochemical, small-molecule microarray, 635 nm fluorescence (AID 1102); conditions: FGF10 binding, fluorescence 635 nm, higher = more signal
Fibroblast growth factor 10 (Homo sapiens), sequence (O15520 whole entry, looked up): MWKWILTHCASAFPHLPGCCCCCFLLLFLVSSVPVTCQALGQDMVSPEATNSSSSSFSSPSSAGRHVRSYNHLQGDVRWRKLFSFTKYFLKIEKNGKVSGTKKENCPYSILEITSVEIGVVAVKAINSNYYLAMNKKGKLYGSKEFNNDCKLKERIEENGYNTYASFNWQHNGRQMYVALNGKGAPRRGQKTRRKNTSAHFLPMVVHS

[6] = tested on: glycogen synthase kinase-3 (GSK3A per assay name; protocol says GSK3B); assay: GSK3 binders on small-molecule microarrays, primary screen, biochemical, small-molecule microarray, 635 nm fluorescence, GSK3A (AID 1103); conditions: small-molecule microarray binding, fluorescence 635 nm; higher = more signal; also: the record names both GSK3A and GSK3B
[7] = target: Epidermal growth factor receptor (Homo sapiens) (UniProt P00533); assay: EGFR binders on small-molecule microarrays, primary screen, biochemical, small-molecule microarray, 635 nm fluorescence (AID 1104); conditions: EGFR binding, higher = more signal;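 also: score merges 667 nm emission intensity with spot signal to noise over triplicate slides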
Epidermal growth factor receptor (Homo sapiens), sequence (P00533 whole entry, looked up): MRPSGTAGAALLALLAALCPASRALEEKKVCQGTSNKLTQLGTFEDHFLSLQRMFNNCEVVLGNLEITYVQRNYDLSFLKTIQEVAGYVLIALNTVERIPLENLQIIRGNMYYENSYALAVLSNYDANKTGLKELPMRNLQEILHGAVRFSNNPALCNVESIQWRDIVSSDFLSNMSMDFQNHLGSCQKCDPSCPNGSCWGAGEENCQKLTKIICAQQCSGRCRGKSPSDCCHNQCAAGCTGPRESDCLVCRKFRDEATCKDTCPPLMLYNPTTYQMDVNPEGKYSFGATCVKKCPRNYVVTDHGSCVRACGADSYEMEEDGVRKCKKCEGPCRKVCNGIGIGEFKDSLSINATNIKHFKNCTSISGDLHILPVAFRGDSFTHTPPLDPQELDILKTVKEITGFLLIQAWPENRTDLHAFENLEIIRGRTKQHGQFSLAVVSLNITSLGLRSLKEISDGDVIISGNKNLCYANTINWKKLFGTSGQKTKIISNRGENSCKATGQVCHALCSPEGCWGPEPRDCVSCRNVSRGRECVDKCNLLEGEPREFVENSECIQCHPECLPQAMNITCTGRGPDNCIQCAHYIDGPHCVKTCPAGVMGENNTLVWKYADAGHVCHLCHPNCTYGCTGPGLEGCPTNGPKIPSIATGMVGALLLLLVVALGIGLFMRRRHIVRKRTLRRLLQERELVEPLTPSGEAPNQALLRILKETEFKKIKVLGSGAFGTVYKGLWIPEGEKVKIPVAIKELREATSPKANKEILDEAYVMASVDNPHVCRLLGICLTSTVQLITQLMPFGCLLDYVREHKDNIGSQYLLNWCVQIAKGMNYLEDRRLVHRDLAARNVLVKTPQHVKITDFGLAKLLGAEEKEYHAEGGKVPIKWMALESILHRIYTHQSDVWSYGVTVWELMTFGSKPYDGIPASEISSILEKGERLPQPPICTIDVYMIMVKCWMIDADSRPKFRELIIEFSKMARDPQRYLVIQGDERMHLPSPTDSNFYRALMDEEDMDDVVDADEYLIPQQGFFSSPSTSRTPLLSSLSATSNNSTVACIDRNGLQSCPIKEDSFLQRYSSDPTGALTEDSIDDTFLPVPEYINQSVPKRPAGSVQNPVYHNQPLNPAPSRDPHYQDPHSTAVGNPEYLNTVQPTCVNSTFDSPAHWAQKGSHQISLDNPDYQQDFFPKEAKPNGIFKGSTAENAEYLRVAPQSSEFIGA

[8] = target: Follistatin-related protein 3 (Homo sapiens) (UniProt O95633); assay: FSTL3 binders on small-molecule microarrays, primary screen, biochemical, small-molecule microarray, 635 nm fluorescence (AID 1105); conditions: FSTL3 binding, higher = more signal;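 also: score merges emission near 667 nm and signal to noise per printed spot across three slides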
Follistatin-related protein 3 (Homo sapiens), sequence (O95633 whole entry, looked up): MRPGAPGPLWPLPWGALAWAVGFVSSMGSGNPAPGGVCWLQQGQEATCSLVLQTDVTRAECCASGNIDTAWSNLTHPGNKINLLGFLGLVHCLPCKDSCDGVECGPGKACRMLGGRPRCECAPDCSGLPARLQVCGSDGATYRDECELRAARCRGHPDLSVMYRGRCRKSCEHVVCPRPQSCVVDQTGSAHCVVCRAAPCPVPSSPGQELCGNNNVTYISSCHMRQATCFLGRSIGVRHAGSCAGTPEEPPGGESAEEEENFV

[9] = target: Dickkopf-related protein 1 (Homo sapiens) (UniProt O94907); assay: DKK1 binders on small-molecule microarrays, primary screen, biochemical, small-molecule microarray, 635 nm fluorescence scan (AID 1106); conditions: DKK1 binding, higher = more signal;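 also: score merges emission near 667 nm with signal to noise over three replicate slides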
Dickkopf-related protein 1 (Homo sapiens), sequence (O94907 whole entry, looked up): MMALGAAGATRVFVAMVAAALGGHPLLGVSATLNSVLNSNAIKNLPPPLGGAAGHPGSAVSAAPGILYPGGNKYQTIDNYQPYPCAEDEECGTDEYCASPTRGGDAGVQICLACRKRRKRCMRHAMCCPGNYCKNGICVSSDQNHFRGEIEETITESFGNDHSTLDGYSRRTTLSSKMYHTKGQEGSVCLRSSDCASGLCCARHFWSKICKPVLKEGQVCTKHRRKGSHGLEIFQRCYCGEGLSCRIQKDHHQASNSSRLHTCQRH

[10] = tested on: Inhibin beta A chain (activin A); assay: INHBA (activin A) binders on microarrays, primary screen, biochemical, small-molecule microarray, 635 nm fluorescence scan (AID 1107); conditions: small-molecule microarray binding, higher = more signal;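 also: mouse activin A protein probed at 4.33 µg/mL on printed slides; score merges bound-protein fluorescence near 667 nm with spot signal-to-noise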

Row | SMILES | composite z-score [1] | composite z-score [2] | composite z-score [3] | z-score [4] | composite z-score [5] | composite z-score [6] | composite z-score [7] | composite z-score [8] | composite z-score [9] | composite z-score [10]
1 | COC(=O)[C@@]1(Cc2ccc(OC)cc2)[C@H]2c3cc(C(=O)N4CCCC4)n(Cc4ccccc4)c3C[C@H]2CN1C(=O)c1ccccc1 | 0.93 | 2.64 | 1.31 | -1.16 (inactive) | 1.31 | 0.472 | 0.801 | 0.413 | -0.505 | 0.651
2 | COc1ccc([C@H]2C[C@H]3C(Br)=C[C@@H]2C(=O)[C@]32CO2)cc1 | 0.0371 | -0.308 | -0.193 | -0.613 (inactive) | -0.105 | -0.515 | 0.427 | 0.202 | 1.03 | 1.52
3 | CS(=O)(=O)CCOC(=O)C1=CC(CCCO)=CC(c2ccc(CN3CCCC3)cc2)N(Cc2cc3c(cc2Br)OCO3)C=C1C(=O)OCCS(C)(=O)=O (stereo not given) | 1.52 | 0.525 | 0.555 | -0.9 (inactive) | 1.2 | 1.27 | 0.422 | 0.634 | 0.232 | 1.29
4 | C[N+](C)(C)CCCCNC(=O)[C@H]1C[C@H]2C(=O)N[C@@H](Cc3ccccc3)C(=O)N2[C@H]1c1ccc(O)cc1 | 0.137 | -0.0123 | -0.0505 | 0.0946 (inactive) | 0.612 | 0.0215 | 0.231 | 0.953 | 1.22 | 0.859
5 | COC(=O)c1c(CC[C@@H](CO)NC(=O)N[C@H](Cn2cc(Cc3ccccc3)nn2)C(C)C)oc(C(C)=O)c1C(=O)OC | 0.751 | -0.195 | -0.457 | -0.781 (inactive) | 1.16 | 0.544 | -0.172 | 0.678 | 0.857 | 0.509
6 | O=C1O[C@H](c2ccccc2)[C@H](c2ccccc2)N2[C@H]1[C@@H](C(=O)O)[C@]1(C(=O)Nc3ccc(C#CC4=CCCCC4)cc31)[C@H]2c1ccccc1OCCO | 1.49 | -0.738 | 0.134 | -0.246 (inactive) | 1.19 | 1.32 | 0.228 | 1.23 | 0.455 | 1.01
7 | CC(C)C[C@@H]1NC(=O)[C@@H]2C[C@H](C(=O)NCCCCCN)[C@H](c3cccc(OCCO)c3)N2C1=O | 1.44 | -0.0704 | 0.527 | -1.08 (inactive) | 0.272 | 0.685 | -0.26 | 0.627 | 0.387 | 0.842
8 | O=C1O[C@H](c2ccccc2)[C@H](c2ccccc2)N2[C@H]1[C@@H](C(=O)Nc1nc3ccccc3s1)[C@]1(C(=O)Nc3ccc(C#CCCO)cc31)[C@H]2c1ccc(OCCO)cc1 | 1.59 | -0.198 | -0.144 | -0.0209 (inactive) | 1.33 | 1.31 | 0.468 | 1.14 | 0.379 | 0.408
9 | CCc1oc(CC[C@@H](CO)NC(=O)NCCn2cc(C3(O)CCCCC3)nn2)c(C(=O)OC)c1C(=O)OC | 0.832 | -0.0378 | -0.402 | -0.0596 (inactive) | 1.13 | 0.972 | 0.717 | 1.33 | 0.887 | 0.289
10 | COc1ccc(C(O)C2C=CC3C(=O)N(c4ccccc4)C(=O)C3N2Nc2ccc(C(C)C)cc2)cc1OCc1ccccc1 (stereo not given) | 1.5 | 1.17 | 1.27 | -0.00529 (inactive) | 0.889 | 1.27 | 0.207 | 1.29 | -0.213 | 0.521
11 | C#CCN(CC1=CCCCC1)[C@H](c1ccccc1Br)[C@@H](O)Cc1ccccc1 | 1.53 | -0.0907 | 0.979 | -1.37 (inactive) | -1.25 | -0.28 | -1.56 | -1.28 | -1.07 | 0.685
12 | COc1ccc([C@H]2OC[C@@H]3CC4(CC=CC4)C(=O)N32)cc1 | 0.165 | -0.231 | -0.147 | -0.297 (inactive) | 0.93 | 0.784 | 1.04 | 1.31 | 1.42 | 1.25
13 | C=C(COC)/C(=C/C[C@H](OC(=O)c1ccncc1)c1ccc(OCCO)cc1)c1cnc2ccccc2c1 | 1.24 | 0.159 | -0.106 | -1.02 (inactive) | 1.36 | 1.07 | 1.26 | 1.55 | 1.01 | 1.61
14 | C=CC[C@@]1(C(N)=O)N=C(c2ccc(OCCCO)cc2)O[C@@H]1c1ccccc1CN=[N+]=[N-] | 1.02 | 0.917 | 1.19 | -1.63 (inactive) | 0.903 | 0.336 | -0.44 | 0.267 | -0.196 | 1.14
15 | CC1CC/C=C\[C@H]2OC34C=CCN(Cn5nnc6ccccc65)C(=O)[C@H]3N(C(CO)C(C)C)C(=O)[C@@H]4C2C(=O)O1 (stereo not given in full) | 0.868 | -0.165 | 0.547 | 0.209 (inactive) | -0.103 | -0.108 | -0.675 | -0.551 | -0.877 | 0.459
16 | O=C1OCCC/C=C\[C@H]2OC34C=CCN(c5ccc6ccccc6c5)C(=O)[C@H]3N(CCCCCCO)C(=O)[C@@H]4C12 (stereo not given in full) | 1.35 | -0.234 | 0.711 | -1.39 (inactive) | -0.873 | -0.525 | 0.102 | 0.0824 | -1.71 | 0.998
17 | CN(C)C(=O)[C@@]1(Cc2ccccc2CN=[N+]=[N-])N=C(c2ccc(OCCCO)cc2)O[C@H]1c1ccccc1 | 1.67 | -0.274 | 1.01 | 0.249 (inactive) | 1.21 | 0.585 | -0.333 | -0.283 | -0.766 | 0.823
18 | C=C(CCCC)C(=O)CC[C@H](OC(=O)c1cccnc1)c1ccccc1OCCO | 0.619 | -0.322 | 0.154 | -0.637 (inactive) | 0.704 | -1.05 | -0.0934 | 0.12 | 0.137 | 1.1
19 | COCCCN1C(=O)[C@@]2(Cc3ccccc31)c1ccccc1C(=O)N(Cc1ccccc1C(F)(F)F)[C@H]2c1ccc(CO)cc1 | 1.13 | -0.106 | -0.563 | 0.498 (inactive) | 0.94 | 0.561 | 0.12 | 0.919 | 0.756 | 0.915
20 | CCCCC=C[C@@H](NC(=O)Oc1cccc(C(F)(F)F)c1)c1ccccc1 | 0.495 | 1.45 | 0.879 | -1.75 (inactive) | 1.09 | 0.992 | 0.185 | 0.719 | -0.432 | 1.16
21 | CCN(CC)c1ccc(N2CC=CC34O[C@@H]5/C=C\CCC(C)OC(=O)C5[C@H]3C(=O)N(C(CO)C(C)C)[C@@H]4C2=O)cc1 (stereo not given in full) | 0.492 | -0.204 | 0.0959 | -0.208 (inactive) | -0.709 | -0.806 | -0.532 | -1.1 | -0.41 | 1.15
22 | O=C1NC(=O)C2C1C=CC(C(O)c1ccccc1)N2Nc1ccc(Cl)cc1Cl (stereo not given) | 1.62 | 0.394 | 0.914 | -1.36 (inactive) | 1.14 | 1.27 | 0.531 | 1.27 | -0.0035 | 0.705
23 | CCCCC(=C=CC[C@@H](O)c1ccccc1OCCO)CCO | -0.189 | 0.0035 | 0.001 | 0.579 (inactive) | 0.209 | -1.3 | -0.903 | -0.375 | -0.382 | 0.857
24 | C=C(COC)/C(=C/C[C@@H](OC(C)=O)c1ccc(CO)o1)c1cnc2ccccc2c1 | 0.974 | 0.201 | -0.189 | -0.683 (inactive) | 1.46 | 1.32 | 1.57 | 1.5 | 1.13 | 1.74
25 | Cc1ccc(S[C@]2(C(=O)NCC(F)(F)F)CC(=O)N(C(C)C)[C@@H]2c2ccc(CO)cc2I)cc1 | 0.903 | 0.372 | 0.893 | -0.465 (inactive) | 0.203 | -0.547 | -0.619 | -1.02 | -0.78 | 0.743
26 | COC(=O)c1c(CC[C@@H](CO)NC(=O)N[C@@H](C)Cn2cc(C3(O)CCCCC3)nn2)oc(C(C)=O)c1C(=O)OC | 1.35 | -0.0465 | -0.481 | -2.26 (inactive) | 1.2 | 1.25 | 0.763 | 1.27 | 0.892 | -0.216
27 | COCCOC(=O)N1C(=O)[C@@]2(c3cc(C#CC4(O)CCCCCC4)ccc31)[C@H](c1ccc(O)cc1)N1[C@H](c3ccccc3)[C@H](c3ccccc3)OC(=O)[C@H]1[C@@H]2C(=O)Nc1nc2ccccc2s1 | 0.483 | 1.17 | 0.784 | -0.54 (inactive) | 1.35 | 1.31 | 0.487 | 1.38 | 0.857 | 1.33
28 | COCCOC(=O)N1C(=O)[C@@]2(c3cc(C#CC4=CCCCC4)ccc31)[C@H](C(=O)Nc1nc3ccccc3s1)[C@H]1C(=O)O[C@H](c3ccccc3)[C@H](c3ccccc3)N1[C@@H]2c1ccc(OCCO)cc1 | 0.687 | -0.0057 | 0.235 | 0.000305 (inactive) | 0.945 | 1.21 | 0.36 | 0.908 | 0.495 | 0.91
29 | COC(=O)[C@@]1(Cc2ccc(F)cc2)[C@H]2c3cc(C(=O)N4CCCC4)n(Cc4ccc(C)o4)c3C[C@H]2CN1C(=O)c1ccccc1 | 1.55 | 0.72 | 1.02 | 3.29 (inactive) | 1.08 | 0.899 | 0.0358 | 0.596 | -0.177 | 0.87
